A short description of assay [1]: qHTS assay to test for compound auto fluorescence at 535 nm (green) in HEK293 cells (AID 720680). Background: In qHTS, concentration-response curves come from the screen itself.
Assay [2] can be described thus: qHTS assay to test for compound auto fluorescence at 460 nm (blue) in HEK293 cell free culture (AID 720681). Also: potency is read from the fitted curve at half-maximal effect. In outline: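 Blue fluorescence (Ex 405/Em 460 nm, triamterene-equivalent) was read immediately after pin transfer of compound or DMSO into medium (DMEM, 10% FBS) without cells.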
A short description of assay [3]: qHTS assay to test for compound auto fluorescence at 535 nm (green) in HEK293 cell free culture (AID 720682). An outline of the steps:
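Using fluorescein as calibrant, autofluorescence was quantified at 485/535 nm in cell-free DMEM containing 10% FBS after pintool addition of compound or vehicle.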

The nature of assay [4]: qHTS assay to test for compound auto fluorescence at 590 nm (red) in HEK293 cell free culture (AID 720683). An outline of the steps: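 Red-channel autofluorescence of compounds in culture medium (DMEM, 10% FBS), no cells, measured at 540/590 nm. Rose Bengal sodium is the reference fluorophore for equivalence.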
The nature of assay [5]: qHTS assay to test for compound auto fluorescence at 590 nm (red) in HepG2 cell free culture (AID 720684). An outline of the steps: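 No cells present: MEM + 10% FBS only. Compound pinned in, red label read (540/590 nm). Activity = fluorescence equivalent to Rose Bengal sodium.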
Assay [6] in a line: qHTS assay to test for compound auto fluorescence at 460 nm (blue) in HepG2 cell free culture (AID 720685). An outline of the steps:
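Cell-free plates of MEM plus 10% FBS received 23 nL compound or DMSO vehicle; blue-channel (405/460 nm) intensity scored against triamterene as reference fluorophore.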

The nature of assay [7]: qHTS assay to test for compound auto fluorescence at 535 nm (green) in HepG2 cell free culture (AID 720686).
Assay [8] in a line: qHTS assay to test for compound auto fluorescence at 460 nm (blue) in HepG2 cells (AID 720687). Also: potency is read from the fitted curve at half-maximal effect. An outline of the steps: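 Blue-channel autofluorescence (Ex/Em 405/460 nm, triamterene-equivalent) was measured after 1 hr compound exposure at 37 C, 5% CO2. Cells were HepG2, plated overnight at 37 C in MEM plus 10% FBS.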
Assay [9] in a line: qHTS assay to identify small molecule antagonists of the glucocorticoid receptor (GR) signaling pathway - cell viability counter screen (AID 720693). Also: nearly all actives have a fitted effect of over 55% in size.
Assay [10] can be described thus: qHTS assay for identifying genotoxic compounds that show differential cytotoxicity against isogenic chicken DT40 cell lines with known DNA damage response pathways - wild type cell line (AID 743012). Also: nearly all actives have a fitted effect of over 60% in size. Also: potency is read from the fitted curve at half-maximal effect. In outline:
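Endpoint: CellTiter-Glo luminescence, 30 min RT. Cells: wild type DT40, 300/well. Exposure: compounds in DMSO, 40 h, 37 C/5% CO2, after ~0.5 h pre-incubation.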

Assay [11] is described as follows: qHTS assay for identifying genotoxic compounds that show differential cytotoxicity against isogenic chicken DT40 cell lines with known DNA damage response pathways - Rev3 mutant cell line (AID 743014). Also: nearly all actives have a fitted effect of over 55% in size. Also: potency is read from the fitted curve at half-maximal effect.
The nature of assay [12]: qHTS assay for identifying genotoxic compounds that show differential cytotoxicity against isogenic chicken DT40 cell lines with known DNA damage response pathways - Rad54/Ku70 mutant cell line (AID 743015). Also: nearly all actives have a fitted effect of over 60% in size. Also: potency is read from the fitted curve at half-maximal effect.
Assay [13] can be described thus: qHTS assay to identify small molecule antagonists of the androgen receptor (AR) signaling pathway - cell viability counter screen (AID 743033; also: nearly all actives have a fitted effect of over 45% in size; also: potency is read from the fitted curve at half-maximal effect).
Assay [14] can be described thus: qHTS assay to identify small molecule antagonists of the androgen receptor (AR) signaling pathway using the MDA cell line - cell viability counter screen (AID 743041; also: nearly all actives have a fitted effect of over 45% in size). An outline of the steps:
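Using the breast carcinoma line MDA-kb2 AR-luc, test chemicals were co-incubated with R1881 for 16 h; CellTiter-Fluor reagent, added at 15.5 h, provided a fluorescence measure of live cells.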

Assay [15] concerns the target Androgen receptor (Homo sapiens) (UniProt P10275). Nature of the assay: qHTS assay to identify small molecule agonists of the androgen receptor (AR) signaling pathway using the MDA cell line (AID 743040; also: nearly all actives have a fitted effect of over 20% in size). In outline:
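Stable MMTV-luciferase reporter in MDA-kb2 cells; note the promoter carries GR as well as AR response elements. 16 h compound treatment, 37C, 0% CO2; ONE-Glo luminescence endpoint.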

For assay [16] the target is unchanged. Nature of the assay: qHTS assay to identify small molecule antagonists of the androgen receptor (AR) signaling pathway using the MDA cell line (AID 743042; also: nearly all actives have a fitted effect of over 55% in size). An outline of the steps: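 Antagonist mode: compounds plus R1881 agonist added to MDA-kb2 AR-luc cells, incubated 16 h at 37C. Luciferase reporter luminescence quantified, with multiplexed CellTiter-Fluor readout for cell viability.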

Assay [17] concerns the target Glucocorticoid receptor (Homo sapiens) (UniProt P04150). Put plainly: qHTS assay to identify small molecule agonists of the glucocorticoid receptor (GR) signaling pathway (AID 720691; active = well fitted activation curve with a large enough effect in the signal ratio in the repeat runs, not every such curve was filed as active; the % refers to the signal ratio). An outline of the steps:
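Measures GR pathway activation through a GRE-beta-lactamase reporter stably integrated in HeLa cells, with 18 h compound treatment at 37 C and fluorescence detection using a FRET substrate.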

Assay [18] concerns the target Androgen receptor (Homo sapiens) (UniProt P10275). Put plainly: qHTS assay to identify small molecule agonists of the androgen receptor (AR) signaling pathway (AID 743036; active = well fitted activation curve with a large enough effect in the signal ratio in the repeat runs, with a control signal flat, not every such curve was filed as active; the % refers to the signal ratio). In outline:
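In this Tox21 qHTS, 2,000 HEK293 AR-bla cells per well were incubated with compounds for 16 h at 37C and 5% CO2. Fluorescence intensity was recorded 2 h after adding LiveBLAzer B/G FRET substrate at room temperature.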

Assay [19] has the same target. Nature of the assay: qHTS assay to identify small molecule antagonists of the androgen receptor (AR) signaling pathway (AID 743035; active = well fitted inhibition curve with a large enough effect in the signal ratio in the repeat runs, not every such curve was filed as active; the % refers to the signal ratio). An outline of the steps:
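R1881 agonist challenge of a HEK293 UAS-beta-lactamase AR reporter line in the presence of compound (16 h, 37C); signal taken as FRET fluorescence after 2 h with LiveBLAzer B/G substrate at room temperature.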

The target of assay [20] is Glucocorticoid receptor (Homo sapiens) (UniProt P04150). Nature of the assay: qHTS assay to identify small molecule antagonists of the glucocorticoid receptor (GR) signaling pathway (AID 720692; active = well fitted inhibition curve with a large enough effect in the signal ratio in the repeat runs, not every such curve was filed as active; the % refers to the signal ratio; also: potency is read from the fitted curve at half-maximal effect). In outline:
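Tox21 10K library screened in concentration-response for blockade of dexamethasone (5 nM final)-induced GRE-bla reporter activity in HeLa cells; 18 h treatment, fluorescence read.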

Values without a mark were called inactive. Records with an inconclusive call do not appear. Active and inactive are the calls of the source. Unless noted, calls follow the shape of the dose curve; as a rule, active = well fitted curve in the direction sought with a large enough effect in the repeat runs; inconclusive = weak or mixed curves; inactive = no such curve, though single readings can be large; an effect the other way counts as inactive or inconclusive.
% is scaled to controls: 0 for no effect and ±100 for the full control effect; tags tell the direction and shape of the fitted curve or compound fluorescence and quenching.

Sequence of Androgen receptor (Homo sapiens) (P10275 whole entry, looked up): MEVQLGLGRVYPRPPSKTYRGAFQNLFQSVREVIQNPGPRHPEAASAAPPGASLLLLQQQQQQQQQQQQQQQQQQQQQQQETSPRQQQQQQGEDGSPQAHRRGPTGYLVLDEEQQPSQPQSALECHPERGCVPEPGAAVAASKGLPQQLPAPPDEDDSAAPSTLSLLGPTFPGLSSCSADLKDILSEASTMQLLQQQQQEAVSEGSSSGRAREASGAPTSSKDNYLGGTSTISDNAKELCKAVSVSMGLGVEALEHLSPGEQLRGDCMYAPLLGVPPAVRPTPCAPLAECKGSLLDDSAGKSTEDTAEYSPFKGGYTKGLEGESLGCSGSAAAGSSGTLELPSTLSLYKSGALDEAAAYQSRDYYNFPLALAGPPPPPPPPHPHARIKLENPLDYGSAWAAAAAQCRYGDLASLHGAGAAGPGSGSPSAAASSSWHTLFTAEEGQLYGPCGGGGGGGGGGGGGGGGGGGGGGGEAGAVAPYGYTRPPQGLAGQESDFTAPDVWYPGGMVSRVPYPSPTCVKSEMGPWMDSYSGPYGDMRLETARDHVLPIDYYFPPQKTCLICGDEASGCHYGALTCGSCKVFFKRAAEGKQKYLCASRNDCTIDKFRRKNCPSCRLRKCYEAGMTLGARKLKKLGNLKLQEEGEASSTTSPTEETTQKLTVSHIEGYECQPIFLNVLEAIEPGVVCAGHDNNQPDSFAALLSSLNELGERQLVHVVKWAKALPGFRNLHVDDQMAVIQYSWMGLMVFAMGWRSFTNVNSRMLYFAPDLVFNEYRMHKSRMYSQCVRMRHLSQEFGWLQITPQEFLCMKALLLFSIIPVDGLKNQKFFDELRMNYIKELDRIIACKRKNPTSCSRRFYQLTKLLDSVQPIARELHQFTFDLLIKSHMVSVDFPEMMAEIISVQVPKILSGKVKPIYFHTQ
Sequence of Glucocorticoid receptor (Homo sapiens) (P04150 whole entry, looked up): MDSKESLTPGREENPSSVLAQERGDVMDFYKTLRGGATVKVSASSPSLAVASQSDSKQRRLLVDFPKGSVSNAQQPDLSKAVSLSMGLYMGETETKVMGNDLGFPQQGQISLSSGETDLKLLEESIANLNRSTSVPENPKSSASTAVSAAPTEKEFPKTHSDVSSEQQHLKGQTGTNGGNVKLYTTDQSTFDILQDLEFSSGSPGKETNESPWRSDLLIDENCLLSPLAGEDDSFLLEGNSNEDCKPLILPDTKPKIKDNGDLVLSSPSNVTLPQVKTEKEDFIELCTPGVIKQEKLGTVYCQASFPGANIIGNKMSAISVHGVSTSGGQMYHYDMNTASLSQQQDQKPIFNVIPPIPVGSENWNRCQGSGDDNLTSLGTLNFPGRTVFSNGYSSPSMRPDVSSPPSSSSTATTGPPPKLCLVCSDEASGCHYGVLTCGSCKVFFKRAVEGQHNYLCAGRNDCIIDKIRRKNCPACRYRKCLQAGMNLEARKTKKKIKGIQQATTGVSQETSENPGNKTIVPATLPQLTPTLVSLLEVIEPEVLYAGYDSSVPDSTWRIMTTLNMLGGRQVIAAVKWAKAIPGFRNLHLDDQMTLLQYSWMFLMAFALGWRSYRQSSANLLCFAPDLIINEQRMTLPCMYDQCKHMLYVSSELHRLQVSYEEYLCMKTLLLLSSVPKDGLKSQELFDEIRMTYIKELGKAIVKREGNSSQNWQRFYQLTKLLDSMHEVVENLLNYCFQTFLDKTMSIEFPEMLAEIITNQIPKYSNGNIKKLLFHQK

With `C=COCC(C)C`, the call in assay [1], in [3], in assay [4], in assay [5] and in [7] was inactive. For the same compound, the Potency result in [2], in assay [6], in assay [8], in [9], in [10] and in [11] was “inactive” in each case. Besides, the Potency entry in [12], in [13] and in assay [14] was “inactive” throughout.

As to `Nc1nc2ccc([N+](=O)[O-])cc2s1`, the call in assay [1], in assay [3], in assay [4], in assay [5], in assay [7] and in assay [15] was inactive. Further, the Potency result in assay [2], in assay [6], in assay [8], in [9], in assay [13] and in [16] was “inactive” in each case. In addition, the Potency in assay [11] is 64.8 µM (active).

`c1ccc2sc(SN(C3CCCCC3)C3CCCCC3)nc2c1`: the compound was classed as inactive in [1], in assay [3], in assay [4], in [5] and in [7]. In addition, the Potency entry in assay [2], in assay [6], in assay [8], in assay [9], in [10] and in [13] was “inactive” each time. In [14], the Potency result was “inactive”.

On to `C/C=C(/C(=C/C)c1ccc(O)cc1)c1ccc(O)cc1`, for which the fluorescence, % of fluorescein in assay [1] was 0.128% [at 18.6 µM]. Besides, the fluorescence, % of fluorescent control is 0.115% [at 18.6 µM] in assay [2], 0.121% [at 18.6 µM] in assay [4], -0.0042% [at 18.6 µM] in assay [6] and 0.0165% [at 18.6 µM] in assay [8]. For the same compound, in assay [3], the activity change is -0.004% [at 18.6 µM]. Besides, the fluorescence, % of Rose Bengal in assay [5] is 0.0319% [at 18.6 µM]. In addition, the fluorescence, % of fluorescein control in [7] is -0.0063% [at 18.6 µM]. The Potency entry in [17], in assay [10] and in assay [14] was “inactive” in each case.

On to `COc1ncnc(NS(=O)(=O)c2ccc(N)cc2)c1OC`, for which the call in assay [1], in [3], in assay [4], in assay [5] and in [7] was inactive. Further, the Potency result in [2], in [6], in [8], in assay [9], in assay [10] and in assay [11] was “inactive” each time. Further, the Potency result in [12], in assay [13] and in assay [14] was “inactive” in each case.

On to `CCCCOc1ccc(OCCCN2CCOCC2)cc1`, for which the fluorescence, % of fluorescein in assay [1] was 0.0257% [at 18.6 µM]. For the same compound, the fluorescence, % of fluorescent control is -0.123% [at 18.6 µM] in assay [2], -0.046% [at 18.6 µM] in [4], -0.102% [at 18.6 µM] in assay [6] and -0.0756% [at 18.6 µM] in assay [8]. Also, the activity change in assay [3] was 0.0858% [at 18.6 µM]. Moreover, in [5], the fluorescence, % of Rose Bengal is 0.461% [at 18.6 µM]. In addition, the fluorescence, % of fluorescein control in assay [7] was -0.0254% [at 18.6 µM]. Besides, the Potency entry in [9], in assay [13] and in assay [14] was “inactive” each time. In addition, the results for the Potency in assay [10], in [11] and in assay [12] were 2.54 µM (active), 1.01 µM (active) and 2.27 µM (active), respectively.

For the compound `CC1=Nc2ccc3ccccc3c2C1(C)C`, the call in assay [1], in [3], in assay [4], in [5], in [7] and in [18] was inactive. The call in assay [15] was inactive. For the same compound, the Potency result in assay [2], in assay [6], in assay [8], in assay [9] and in assay [16] was “inactive” throughout.

Turning to `CC(C)=CC(=O)C=C(C)C`, the compound was called inactive in assay [1], in [3], in [4], in assay [5] and in [7]. In addition, the Potency result in assay [2], in assay [8], in assay [9], in assay [10], in [11] and in assay [12] was “inactive” throughout. The Potency entry in assay [13] and in assay [14] was “inactive” in each case.

Regarding `CN1CCCC(CC2c3ccccc3Sc3ccccc32)C1` (configuration not stated), the fluorescence, % of fluorescein in assay [1] was 0.0892% [at 18.6 µM]. Further, the fluorescence, % of fluorescent control in assay [2] is -0.0216% [at 18.6 µM]; in assay [4], 0.0507% [at 18.6 µM]; in [8] it was 0.049% [at 18.6 µM]. For the same compound, the activity change in [3] was 0.123% [at 18.6 µM]. Further, the fluorescence, % of Rose Bengal in assay [5] was -0.0495% [at 18.6 µM]. The fluorescence, % of fluorescein control in assay [7] is -0.006% [at 18.6 µM]. The Potency result in assay [17], in [9] and in assay [14] was “inactive” each time. For the same compound, the Potency is 5.07 µM (active) in assay [10], 7.17 µM (active) in assay [11] and 8.04 µM (active) in [12].

As to `O=C(Cn1ccnc1[N+](=O)[O-])NCCO`, the compound was classed as inactive in assay [1], in [3], in assay [4], in [5], in assay [7] and in assay [18]. Also, the call in assay [15] was inactive. In addition, the Potency result in [2], in assay [6], in assay [8], in assay [10], in [11] and in assay [12] was “inactive” each time. The Potency result in [13], in [19], in assay [14] and in assay [16] was “inactive” in each case.

For `COc1ccccc1NC(=O)c1cc2ccccc2cc1O`, the call in [1], in assay [3], in assay [4], in assay [5], in assay [7] and in assay [18] was inactive. The compound was classed as inactive in [15]. The Potency in assay [2] was 44.7 µM (active); in [8], 39.8 µM [fluorescent] (active); in assay [20], 38.9 µM (active); in assay [10] it was 43.3 µM (active); in assay [11] it was 48.6 µM (active); in assay [12], 30.6 µM (active). Also, in [13], the Potency was 13.8 µM (active). Also, the Potency result in assay [17] and in assay [14] was “inactive” each time.

Take `Cc1cc(C)c(N)cc1C`: the compound was called inactive in assay [1], in assay [3], in assay [4], in assay [5] and in [7]. Besides, the Potency result in assay [2], in assay [8], in assay [17], in [20], in [9] and in assay [10] was “inactive” each time. For the same compound, the Potency entry in [11], in assay [12], in assay [13] and in [14] was “inactive” each time.

Take `O=C1NCCN1CCO`: the outcome in assay [1], in assay [3], in assay [4], in assay [5] and in [7] was inactive. Besides, the Potency entry in assay [2], in [6], in assay [8], in [10], in assay [11] and in assay [12] was “inactive” each time. In addition, the Potency entry in assay [13] and in assay [14] was “inactive” in each case.

For the compound `Oc1c(I)cc(I)c2cccnc12`, the compound was called inactive in assay [1], in assay [3], in assay [4], in assay [5] and in [7]. Besides, the Potency entry in assay [2], in assay [8], in assay [13] and in assay [14] was “inactive” throughout. Further, the Potency in [12] was 13.3 µM (active).

The values are drawn from PubChem BioAssay (Tox21).
